# The whole screen tested about 420,000 compounds, of which about 50,000 (12%) were called active. Where a call stands in place of a potency, no number is given. Inconclusive results (about 26%) are left out. Calls follow the shape of the dose curve; as a rule, active = well fitted inhibition curve with a large enough effect; inconclusive = small, poorly fitted or top-dose-only effect; inactive = flat fitted curve, though single readings scatter. For the sample, actives were picked, then their nearest neighbours and some compounds at random.
# Test: qHTS for Inhibitors of human tyrosyl-DNA phosphodiesterase 1 (TDP1): qHTS in cells in presence of CPT; also: nearly all actives have a fitted effect of over 55% in size
# Conditions: chicken DT40 Tdp1-/-;hTDP1 cells + 20 nM CPT, ATP luminescence, 48 h; series mostly up to 46.2 µM
# Method in brief: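 Chicken DT40 Tdp1-/- cells stably complemented with human TDP1 were seeded at 400 cells/well in medium containing 20 nM camptothecin, exposed to pin-transferred compounds, and grown at 37 °C for at least 48 hr. Viability was read as ATP luminescence.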
# Potency is read from the fitted curve at half-maximal effect.
row,Structure (SMILES),Potency
1,COc1ccc(Nc2ncc(F)c(N3CCOCC3)n2)cc1,20.6 µM (active)
2,Cn1cc(S(=O)(=O)N2CCN(c3ccc(F)cc3)CC2)c(=O)n(C)c1=O,inactive
3,O=C(CCc1cn(Cc2ccc(F)cc2)c2ccccc12)NC1CCCCC1,inactive
4,COCCOC(=O)C1=C(C)NC(=O)NC1c1ccc(Cl)cc1 (stereo unspecified),inactive
5,CC(=O)NN=C(C)c1ccc(NC(=O)C2CC2)cc1,inactive
6,O=C(NCCCN1CCOCC1)c1cnn2c(-c3ccccc3)cc(-c3ccccc3)nc12,18.4 µM (active)
7,CC(Oc1ccc(Br)cc1)C(=O)NCC(c1ccco1)N1CCCCC1 (stereo unspecified),inactive
8,COc1ccc(N2C(=O)C(O)C2c2ccc(C)cc2)cc1 (stereo unspecified),inactive
9,CN(C)CCCN(C(=O)COc1ccccc1)c1nc2c(Cl)cccc2s1,inactive
10,Cc1ccc2c(c1)N(C(=O)Nc1ccc(Br)cc1F)CCO2,inactive
11,O=C1N[C@H](Cc2ccccc2)C(=O)N[C@H]1Cc1cn(S(=O)(=O)c2ccccc2)c2ccccc12,13 µM (active)
12,Cc1ccc(S(=O)(=O)NC2CCCCCC2)cc1,inactive
13,CC(C)(C)Nc1c(N)c(=O)oc2ccccc12,inactive
14,COC(=O)c1c(C)[nH]c(C(=O)NCCc2ccc(S(N)(=O)=O)cc2)c1C,inactive
15,CN(C)C(=O)c1cccc(-c2cnc3c(NC=O)cc(-c4ccc(C(=O)N5CCOCC5)cc4)cn23)c1,29.1 µM (active)
16,O=C(Nc1c2c(nc3ccccc13)CCCC2)c1ccccc1Br,inactive
17,Cc1ccc(C)c(OCC(=O)N2CCN(C(=O)c3ccco3)CC2)c1,inactive
18,CCOc1cc2c(Cl)ncnc2c(OCC)c1OCC,inactive
19,Cc1ccc(S(=O)(=O)C2(S(=O)(=O)c3ccc(C)cc3)CCCC2)cc1,7.31 µM (active)
20,Oc1ccccc1/C=N/n1c(-c2cccs2)n[nH]c1=S,inactive
21,O=C(NN1C(=O)C2C(C1=O)C1C=CC2C12CC2)c1ccccc1Cl (stereo unspecified),inactive
22,CC(=O)N1c2ccc(S(=O)(=O)NCCC(=O)N(C)C3CCCCC3)cc2CC1C (stereo unspecified),10.3 µM (active)

row,Structure (SMILES),Potency
1,Cc1cccc(NC(=O)COC(=O)c2ccccc2OCc2cccc(Br)c2)c1,17.8 µM (active)
2,COC(=O)CCNc1ccc2c(c1)OCCO2,inactive
3,CC(=O)c1cccc(NC(=O)C2COc3ccccc3O2)c1 (stereo unspecified),inactive
4,COCCn1cnc2c1c(=O)n(CC(=O)NN)c(=O)n2Cc1ccccc1,inactive
5,Cc1ccc(-c2noc(CSc3nnc(-c4ccncc4)n3-c3ccc(F)cc3)n2)cc1,11.6 µM (active)
6,COc1ccccc1C(=O)Nc1nc2nc(-c3ccccc3)cc(=O)n2[nH]1,inactive
7,COCCNC(=O)C(c1ccc(C)cc1)N(C(=O)CCC(=O)Nc1ccccn1)c1cccc(C)c1 (stereo unspecified),inactive
8,Cc1ccc(NC2=C(c3ccc(C(F)(F)F)cc3)C(=O)c3ccccc32)cc1F,8.2 µM (active)
9,Clc1ccc(-c2ncc3ccccn23)c(Cl)c1,inactive
10,Cc1ccc(SC(CC(=O)c2ccc(C(C)(C)C)cc2)C(=O)O)cc1 (stereo unspecified),3.66 µM (active)
11,COc1ccc(N2CCN(C(=O)c3ccc(N4CCCCS4(=O)=O)cc3)CC2)cc1,inactive
12,CC(=O)c1ccc(S(=O)(=O)NCCC(=O)N2CCN(c3ccccn3)CC2)cc1,inactive
13,COc1ccc(CN(CC(=O)NC2CCCC2)C(=O)CCC(=O)Nc2cc(C)on2)cc1,inactive
14,CNC(=O)NC(=O)CSc1nnc(-c2ccc(F)cc2)n1CC1CCCO1 (stereo unspecified),inactive
15,CC(C)NC(=O)N1CC[C@@]2(CCCN(C(=O)c3cccc(F)c3)C2)C1,inactive
16,CCOC(=O)N1CCc2c(sc3c2c(=O)n(Cc2ccccc2)c(=O)n3CC(=O)Nc2cccc(C)c2)C1,inactive
17,CC(C)Oc1ccc(C(=O)NC(C)(C)CO)cc1,inactive
18,COc1cccc(NC(=S)NCc2ccco2)c1,inactive
19,CC12CN(Cc3ccccc3)CC(C)(CN(Cc3ccccc3)C1)C2=NO,23.1 µM (active)
20,Cc1n[nH]c(C)c1S(=O)(=O)N1CCCC(C(=O)Nc2ccc(Br)cc2)C1 (stereo unspecified),inactive
21,CCCCCCCC[n+]1cccc(C(=O)N2c3c(nc(N)[nH]c3=O)NC(C)C2C)c1 (stereo unspecified),inactive
22,CC(C)Oc1c(Br)cc(Br)cc1/C=N/NC(N)=S,16.4 µM (active)

row,Structure (SMILES),Potency
1,CC1CCCCN1S(=O)(=O)c1ccc(C(=O)Nc2nnc(-c3cccs3)o2)cc1 (stereo unspecified),6.51 µM (active)
2,CCC(=O)NCc1cc(-c2nn(C)c(=O)c3ccccc23)ccc1OC,inactive
3,CCn1c(SCC(=O)N/N=C/c2ccccc2OCC(=O)O)nnc1-c1ccc(C(C)(C)C)cc1,inactive
4,NS(=O)(=O)c1ccc(CCNC(=S)Nc2ccc(S(N)(=O)=O)cc2)cc1,inactive
5,Cc1ccc(-c2nc3c(cnn3-c3ccccc3)c(=O)o2)cc1,inactive
6,CC(=O)C1=C(C)NC(=O)NC1c1ccc2c(c1)OCO2 (stereo unspecified),inactive
7,COc1cccc(CNC(=O)CN(C)S(=O)(=O)c2ccc3c(c2)c(=O)n(C)c(=O)n3C)c1,inactive
8,CCOC(=O)c1nnn(CC(=O)NC(=O)Nc2ccccc2F)c1C(=O)OCC,inactive
9,CCN(CC(=O)N1CCCC1)S(=O)(=O)c1ccc(F)cc1,inactive
10,CCOCC(=O)Nc1sc2c(c1C(=O)OCC)CCCC2,inactive
11,CC(NS(=O)(=O)c1ccc(Cl)cc1)C(=O)Nc1ccc2c(c1)OCCO2 (stereo unspecified),inactive
12,CC(=O)c1ccccc1OCc1ccc(C(=O)c2ccccc2)cc1,16.4 µM (active)
13,COc1cc(C(CC(=O)NCCC(C)C)N2Cc3ccccc3C2=O)cc(OC)c1OC (stereo unspecified),inactive
14,Cn1c(CNC(=O)c2ccco2)nnc1SCC(=O)N1CCN(c2ccccc2)CC1,inactive
15,CCOn1c(SC(C)C)nc2ccccc2c1=O,inactive
16,CCC(C)CCN1CCN=C1N(C)C (stereo unspecified),inactive
17,Cc1ccn2c(=O)c(NC(=O)c3cccc4ccccc34)c(C)nc2c1,inactive
18,CCOc1ccc2ccccc2c1/C=N/NC(=O)c1c(C)cc(C)[nH]c1=O,inactive
19,Cc1ccc(CN2CC(C(=O)NNC(=O)Cn3ccc(C(F)(F)F)n3)CC2=O)cc1 (stereo unspecified),inactive
20,CCOC(=O)C1CCN(C(=O)Nc2cccc(OC)c2)CC1,inactive
21,O=C1CC(N2CCN(c3ccc(F)cc3)CC2)C(=O)N1c1ccccc1 (stereo unspecified),inactive
22,COc1cccc(CNCCc2c[nH]c3ccccc23)c1OCc1ccccc1F,10.3 µM (active)

row,Structure (SMILES),Potency
1,CCNC(=S)N1CCN(S(=O)(=O)c2ccc(Cl)s2)CC1,inactive
2,CC1CCN(CCCNC(=O)CN2C(=O)CSc3ccc(S(=O)(=O)N4CCCCC4)cc32)CC1,inactive
3,COc1ccc(/C=C/CN2CCN(Cc3ccc(C)cc3)C(CCO)C2)cc1 (stereo unspecified),inactive
4,COc1ccc(C(=O)COC(=O)c2c(C)noc2C)cc1Cl,inactive
5,CC(OC(=O)CCC(=O)c1ccccc1)C(=O)Nc1ccc(F)cc1 (stereo unspecified),inactive
6,Cc1nnc(SCC(=O)NC(=O)NC2CCCC2)n1N,inactive
7,Cc1ccccc1CCNC(=O)C1CCC(=O)N(Cc2ccc(Cl)cc2)C1 (stereo unspecified),inactive
8,CN(C)c1nc(=Nc2cccc(Cl)c2)ss1,0.206 µM (active)
9,O=C(NC1CCN(Cc2ccccc2)CC1)c1cc(Br)c(Br)[nH]1,18.4 µM (active)
10,COc1ccc([N+](=O)[O-])cc1N(CC(=O)Nc1ccccc1C(=O)N1CCOCC1)S(C)(=O)=O,inactive
11,CCCCN(C(=O)CSCC(=O)Nc1ccc(OC)cc1)c1c(N)n(CCC)c(=O)[nH]c1=O,inactive
12,CC1COc2ccccc2N1C(=O)c1cccnc1Cl (stereo unspecified),inactive
13,COC(=O)c1ccccc1NC(=O)CSc1ccccn1,inactive
14,CCOC(=O)C1=C(c2ccccc2)NC(=S)NC1c1ccc(Cl)cc1 (stereo unspecified),inactive
15,O=C(NCCc1ccccn1)c1cc(-c2ccc(Cl)cc2)nc2ccccc12,13 µM (active)
16,Cc1c(NC(=O)c2coc(=O)c(Br)c2)c(=O)n(-c2ccccc2)n1C,2.59 µM (active)
17,Cc1nn(-c2ccccc2)c2c1C(=O)NC(=O)C(C)(C)C2,inactive
18,COC(=O)c1sc2ncccc2c1-n1c(C)ccc1C,inactive
19,CCOC(=O)C1CCCN(CC(=O)Nc2cc(C)c3c(=O)oc4ccccc4c3n2)C1 (stereo unspecified),inactive
20,C=CCO/N=C(\C)c1c(O)c(C)c(-c2ccccc2)n(-c2ccccc2)c1=O,inactive
21,O=[N+]([O-])c1ccc(COc2ccccc2CN2CCOCC2)cc1,23.1 µM (active)
22,CN(C)CCCNC(=O)c1cc(C(=O)Cc2ccc(Cl)cc2)c[nH]1,inactive

row,Structure (SMILES),Potency
1,COc1cc(CN2CCCN(C)CC2)c([N+](=O)[O-])cc1OC,inactive
2,Cc1ccc(C2(C(F)(F)F)N=C3Sc4cc(C)cc(C)c4N3C(=O)N2)cc1 (stereo unspecified),inactive
3,CCCCCNC(=O)c1cccnc1SCC(=O)Nc1ccccc1OC,inactive
4,COc1ccc(NC(=O)C2=CC(c3ccc(OC)c(OC)c3)=NS(=O)(=O)N2C)cc1,23.1 µM (active)
5,COc1ccc(NC(=O)CCc2nnc3n(CC(C)C)c(=O)c4ccccc4n23)cc1OC,inactive
6,CCOC(=O)CSc1nc(N2CCOCC2)c2c(c1C#N)CC(C(C)C)OC2 (stereo unspecified),inactive
7,CC(=O)Nc1ccccc1OC(C)C(=O)N1CCC(C)CC1 (stereo unspecified),inactive
8,C=CCN1CN(S(=O)(=O)c2ccc(OC)cc2)c2nc3ccccc3nc21,inactive
9,COc1ccc(/C(O)=C2\C(=O)C(=O)N(Cc3ccco3)C2c2ccc(OC)cc2OC)cc1 (stereo unspecified),29.1 µM (active)
10,CC(Oc1ccc(Br)cc1)C(=O)NC1CCCCCC1 (stereo unspecified),inactive
11,CC(=O)Nc1ccc(S(=O)(=O)NC(C)C(=O)OCC(=O)NC2CCCC2)cc1 (stereo unspecified),inactive
12,COc1ccc(Cc2nnc(NC(=O)c3ccc(OC)cc3OC)s2)cc1,inactive
13,CN(C)CC(C)(C)CNC(=O)c1cc(Br)cc(Br)c1O,inactive
14,Cc1ccc(OCCOc2cccc(/C=N/NC(N)=O)c2)cc1,inactive
15,CC(=O)N1CCC(N(C(=O)Nc2ccc(Cl)cc2)C(C)C)CC1,inactive
16,Nc1ccc(C(=O)OCC(=O)NC2CCS(=O)(=O)C2)cc1[N+](=O)[O-] (stereo unspecified),inactive
17,COn1c(=O)c(=O)n(OC)c2ccccc21,inactive
18,Cc1ccc(S(=O)(=O)NCCCn2ccnc2)cc1C(=O)NC(C)C,inactive

# From PubChem BioAssay AID686979 (National Center for Advancing Translational Sciences (NCATS), 2013)
